EWS-Fli inh = inhibitors of EWS/Fli oncoprotein transcriptional activity; 350,000 compounds, 0.67% hits; A673 NR0B1-luciferase reporter, viability-normalised; inhibition, % at 12.6 µM;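 active = mean inhibition of at least 50% after viability correction, with every replicate also passing that limit; inconclusive = mean reaches 50% but only one of two replicates passes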;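 also: firefly luciferase signal divided by Alamar Blue viability fluorescence both relative to DMSO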
Statin myotox sup = suppressors of simvastatin-induced myotoxicity in C2C12 myotubes; ATP luminescence, 48 h; scaled: DMSO 0, geranylgeraniol control 100; rescue of ATP level, % at 7.49 µM; 330,000 compounds, 0.78% hits; AID 602340;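 active = mean ATP rescue above about 67%, or every replicate alone reaching that limit, limit read from the data, passing the limit was not always enough; inconclusive = no clear call, values can overlap the other calls; inactive = mean under the limit and some replicate under it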;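 also: myotubes were challenged with 10 µM simvastatin during compound exposure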
miR122 inh = miR-122 inhibition in Huh7 cells | Huh7 miR-122 Renilla luciferase sensor, 48 h; neutral wells = 0, positive control = 100 | activation (reporter increase), % at 12.5 µM | 340,000 compounds, 0.3% hits | AID 602342;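 active = mean replicate activation score at least 90 and every replicate individually at or above 90; inconclusive = only one of the two criteria met; inactive = neither criterion met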;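 also: higher luciferase means less miR-122 activity so hits act as miR-122 inhibitors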
PAX8 reporter = inhibitors of PAX8 transcriptional activity in RMG-I cells; RMG-I TPO-luciferase reporter, SteadyGlo, 24 h; inhibition, % at 12.6 µM; 360,000 compounds, 1.2% hits;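 active = mean replicate inhibition at least 60% with every replicate also reaching 60%; inconclusive = only one of the two criteria is met; inactive = mean below 60% and not all replicates reaching 60%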;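 also: luciferase light reporting Pax8 driven TPO promoter activity; plate controls were median of neutral control wells for no effect and mitoxantrone controls for full effect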
GSIS activator = primary screen for activators of insulin secretion dependent on glucose, INS-1E cells, GLuc reporter luminescence. INS-1E GLuc reporter insulin secretion, 2-3 h. activation, % at 16.6 µM. 370,000 compounds, 0.61% hits;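 active = lowest replicate activation of at least 40%, so every replicate reaches that level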;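 also: 0% = median of neutral control wells and 100% = median of IBMX positive control wells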
HIV Env fusion = inhibitors of HIV Env-mediated cell fusion; HeLa-JRFL Env/CEM21 cell fusion, luciferase; inhibition, % at 12.3 µM; 360,000 compounds, 1.1% hits;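 active = mean replicate inhibition score of at least 50 and every replicate individually at or above 50; inconclusive = only one of the two criteria met; inactive = mean below 50 and not all replicates reaching 50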;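 also: 0% = plate neutral controls and 100% = maraviroc near 300 nM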
* = called active by the depositor; u = inconclusive; x = not tested or not shown; [ ] = remark or other dose. Hits are enriched below; roughly 3.1% of the tested compounds scored in any of these assays.

SMILES	EWS-Fli inh	Statin myotox sup	miR122 inh	PAX8 reporter	GSIS activator	HIV Env fusion
COc1ccc(NC(=O)/C(Cl)=C(/Cl)S(=O)Cc2ccc(Cl)cc2)cn1 (stereo not drawn)	73.7*	-242.8	-30.3	88.1*	45.9*	4.0
Cc1cc(C(=O)COC(=O)C2=COCCO2)c(C)n1-c1ccccc1	15.7	x	x	74.6*	-0.9	47.3
OC(c1cc(Cl)cc(Cl)c1)c1ncc(-c2ccccc2F)[nH]1 (stereo not drawn)	7.2	3.8	150.4*	7.1	-16.9	-6.7
COC(=O)c1cc(C(=O)N2CCN(c3ncccn3)CC2)cc([N+](=O)[O-])c1	-6.4	3.5	-4.9	6.4	-2.3	10.7
Cc1ccc(S(=O)(=O)Nc2ccc(-n3cnnn3)cc2)cc1	x	-2.5	x	14.9	18.7	3.6
CCn1c(SCC(=O)Nc2ccc3c(c2)oc2ccccc23)nnc1-c1ccc(N)cc1	x	4.7	-0.8	1.3	73.2*	41.7
CN(C)c1ccc2c(c1)[C@@H]1C[C@@H](CC(=O)NCc3ccc(-c4ccccc4)cc3)O[C@@H](CO)[C@@H]1O2	54.6*	x	x	16.1	-19.5	x
Cc1ccc(NC(=O)C2CC(=O)N/C(=N/N=C/c3ccco3)S2)cc1C (stereo not drawn)	5.1	x	4.1	117.7*	x	x
COc1cc(/C=C(/C(=O)O)c2ccc(-c3ccccc3)cc2)cc(OC)c1OC	9.4	-24.6	4.3	2.2	9.8	-24.6
CC(C)CC#Cc1ccc([C@@H]2[C@@H](CO)N3C(=O)CN(C(=O)NC4CCCCC4)C[C@H]23)cc1	-9.2	x	x	-7.0	-25.3	x
C[C@@H]1CN([C@H](C)CO)C(=O)c2cc(NS(=O)(=O)c3cccs3)ccc2O[C@@H](C)CCCCO[C@H]1CN(C)Cc1ccccc1	-1.6	x	2.2[16.7 µM]	-8.3	-14.0	-22.4[16.7 µM]
C[C@@H]1CN([C@H](C)CO)S(=O)(=O)c2ccc(-c3ccncc3)cc2O[C@@H]1CN(C)C(=O)C1CCC1	-9.3	7.7	-4.9[16.7 µM]	x	1.1	-5.1[16.7 µM]
C[C@@H]1CN([C@@H](C)CO)C(=O)Cc2cc(NC(=O)Cc3cn(C)c4ccccc34)ccc2O[C@@H]1CN(C)Cc1ccc(C(F)(F)F)cc1	4.5	9.6	20.7[16.7 µM]	16.7	-0.6	-156.6[16.7 µM]
O=C(C[C@@H]1C=C[C@H](NC(=O)C2CC2)[C@@H](CO)O1)NC1CCC1	-10.5	-10.2	6.7[16.7 µM]	-17.1	9.2	-4.5[16.7 µM]
COc1ccccc1/C=C1/SC(=S)N(CCC(=O)Nc2cccnc2)C1=O	3.3	6.3	1.7	12.4	-10.5	-9.4
C[C@H](CO)N1C[C@H](C)[C@H](CN(C)Cc2ccc(C(F)(F)F)cc2)OCCCC[C@H](C)Oc2ccc(NC(=O)NC3CCCCC3)cc2C1=O	-18.3	x	-9.6[16.7 µM]	91.4*	-20.7	72.1*[16.7 µM]
O=[N+]([O-])c1ccc(NN=Cc2cccc3ccccc23)nc1	-24.0	-6.3	2.8	-9.8	11.3	-12.8
Cc1cccc(NS(=O)(=O)c2ccc3c(c2)OCCO3)c1	x	0.4	118.9*	x	6.2	6.8
COc1ccccc1NS(=O)(=O)c1cc(NC(=O)c2cccc(S(=O)(=O)N(C)C)c2)ccc1N1CCOCC1	0.4	-3.3	135.1*	23.8	-1.5	-1.0
O=C(C[C@H]1CC[C@H](NC(=O)C2CC2)[C@@H](CO)O1)Nc1nccs1	-9.7	-1.4	x	-13.3	-0.3	4.3[16.7 µM]
COc1ccc(N(Cc2cc3ccccc3[nH]c2=O)S(=O)(=O)c2ccc(OC)cc2)cc1	12.8	26.6	27.5	20.9	7.6	-20.0
C[C@@H]1CN([C@@H](C)CO)C(=O)c2cccc(NS(=O)(=O)c3ccc(F)cc3)c2O[C@@H]1CN(C)C(=O)NC1CCCCC1	10.3	24.3	-5.4[16.7 µM]	3.1	-16.8	9.4[16.7 µM]
N#C[C@H]1[C@H](c2ccc(C#CC3CCCC3)cc2)[C@@H](CO)N1C(=O)Nc1ccc(F)cc1	11.1	21.4	x	88.3*	-10.3	55.6*[16.7 µM]
CCOc1ccc(S(=O)(=O)NCc2ccccn2)cc1NC(=O)c1ccccc1	58.0*	x	90.0	13.2	8.8	-9.2
CCOC(=O)[C@@H]1[C@H]2COc3ccc(Br)cc3[C@@H]2N2C(=O)N(c3cccc(F)c3)C(=O)[C@@]12C	-1.8	6.9	x	-6.3	-11.1	75.2*
SMILES	EWS-Fli inh	Statin myotox sup	miR122 inh	PAX8 reporter	GSIS activator	HIV Env fusion
CN(C)/C=N/c1c(C#N)cnn1-c1ncnc2sc(-c3ccccc3)cc12	x	-92.5	x	x	73.8*	x
CCN(CC)S(=O)(=O)c1ccc(OC)c(NC(=O)c2cc([N+](=O)[O-])ccc2N2CCOCC2)c1	8.0	4.7	-4.7	-3.2	x	66.5*
CCCCCn1c(=O)c(C(=O)c2ccccc2)nc2ccccc21	x	120.8*	0.2	x	-4.1	-40.7
CCCc1cn(CC[C@H]2CC[C@H](NC(=O)C3CC3)[C@@H](CO)O2)nn1	-5.4	0.6	x	-13.1	3.1	16.3[16.7 µM]
O=C(Nc1nc(-c2cccs2)cs1)c1cccc(S(=O)(=O)N2CCCCC2)c1	x	-2.1	56.6	33.0	x	68.5*
CCOC(=O)c1cc2ccc(OC)c(OC)c2c(=O)s1	x	116.4*	-1.3	x	x	x
CN1C(=O)c2cc(NC(=O)Cc3cccs3)ccc2OC[C@H]2O[C@@H](CC(=O)NCC3CC3)CC[C@H]21	0.1	2.6	2.2[16.7 µM]	-3.1	0.9	13.9[16.7 µM]
CC(=O)c1ccc(N2CCN(C(=O)Cn3cnc(S(=O)(=O)N4CCCCC4)c3)CC2)cc1	x	98.4*	-0.8	-17.3	3.4	-2.0
CCOc1ncccc1C(=O)OCC(=O)c1cccs1	-1.5	13.8	-4.0	x	49.8*	x
COc1ccccc1NC(=O)CN1C(=O)CCS(=O)(=O)c2ccccc21	x	124.7*	10.1	x	x	x
Cc1ccc(S(=O)(=O)Nc2ccc3c(c2)C(=O)N([C@H](C)CO)C[C@@H](C)[C@@H](CN(C)CC2CCCCC2)OCCCC[C@H](C)O3)cc1	12.3	x	-2.2[16.7 µM]	26.7	-18.3	14.8[16.7 µM]
COc1ccc(CSc2nncn2C)cc1F	-12.6	-5.2	6.6	-9.1	7.2	60.4*
COc1cc(/C=N/NC(=O)CCn2nc(C)cc2C)ccc1O	-16.4	6.7	-0.9	-9.7	x	9.9
O=C(NC1CCCCCC1)C1CCCN(c2ncccn2)C1 (stereo not drawn)	-44.2	6.7	-2.1	-55.1	64.8*	-21.5
CCOC(=O)C1(Cc2ccc(OC)cc2)CCN(C(=O)CN2CCOC2=O)CC1	-52.5	0.9	3.4	-18.2	-0.1	-10.6
O=C(Nc1ccccn1)c1ccc(C(=O)c2ccccc2)cc1	-81.8	12.8	-4.7	-221.3	3.3	-59.0
C/C=C/c1ccc2c(c1)O[C@@H](CN(C)C)[C@@H](C)CN([C@H](C)CO)S2(=O)=O	-4.1	-4.3	-3.4[16.7 µM]	x	20.4	-22.4[16.7 µM]
CCCCc1ccc(NC(=O)COc2ccc(C(=O)Nc3ccccc3OCC)cc2)cc1	x	x	2.9	25.0	71.0*	x
CCOC(=O)N1CCN(Cc2cc(Cl)c3cccnc3c2O)CC1	32.0	x	x	78.2*	-8.4	40.8
O=C(Nc1nnc(-c2ccc(F)cc2)s1)C1CCN(S(=O)(=O)c2ccc(Cl)cc2)CC1	x	x	x	13.8	60.0*	-86.5
CN1C(=O)c2cc(NC(=O)Cc3cccs3)ccc2OC[C@@H]2O[C@@H](CC(=O)NCC3CCCCC3)CC[C@@H]21	9.2	25.1	195.6*[16.7 µM]	-7.2	-5.9	x
